Compound activity deposited in PubChem BioAssay by DiRusso Lab, Biochemistry Department, University of Nebraska.
The entries come from a sample that favours hits as a whole.
Algae TAG accum = algal TAG accumulation induction. calls only at 10 µM (by protocol). 44,000 compounds, 0.84% hits. Chlamydomonas reinhardtii TAG, Nile Red fluorescence, 72 h; call rule not given here;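 further: hits raise Nile Red signal meaning more stored TAG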
* marks the source's active call; other numbers are inactive results.

Cc1c(C(=O)Nc2ccc(NC(=O)c3cccc(Cl)c3)cc2)cccc1[N+](=O)[O-] was read as Algae TAG accum inactive.
For O=C1CC(Sc2ccccc2)C(=O)N1c1ccccc1 (stereo unspecified) the results were Algae TAG accum inactive.
`O=[N+]([O-])c1ccc(CN2CCN(Cc3cc(Br)ccc3O)CC2)cc1` gave Algae TAG accum active.
`NC(=O)C1CCN(CC2CC3C=CC2C3)CC1` (stereo unspecified) gave Algae TAG accum inactive.
O=C(c1ccc([N+](=O)[O-])cc1)N1CCN(CC2CC3C=CC2C3)CC1 (stereo unspecified) was read as Algae TAG accum active.
`Brc1ccc(C2=CSC3=NCCN23)cc1` gave Algae TAG accum inactive.
For C=CCc1ccccc1OCC(O)CN1CCC(C)CC1 (stereo unspecified) the results were Algae TAG accum inactive.
Screening COc1ccc(CN(C)C2CCCCC2)c(C)c1C returned Algae TAG accum active.
Screening CC1CCN(C(=O)Cn2cc(C=O)c3cc(Br)ccc32)CC1 returned Algae TAG accum inactive.
Screening COc1ccc(CNC(=O)CSc2nnc(-c3cccc(OC)c3)n2C)cc1 returned Algae TAG accum inactive.
CCOc1ccccc1OCCCN1CCCC(C)C1 (stereo unspecified) was read as Algae TAG accum inactive.
Cc1ccc(-c2csc(/C(C#N)=C/Nc3ccc([N+](=O)[O-])cc3)n2)cc1 was read as Algae TAG accum inactive.
Screening O=C(C1CCN(S(=O)(=O)c2ccc(Cl)cc2)CC1)N1CCN(c2ccccc2F)CC1 returned Algae TAG accum inactive.
`O=C(NC1CCCCCC1)c1ccc([N+](=O)[O-])cc1` gave Algae TAG accum inactive.
`COc1ccc(OC)c(NC(=O)c2ccco2)c1` gave Algae TAG accum inactive.
Screening Fc1ccccc1N1CCN(C2Cc3ccccc3C2)CC1 returned Algae TAG accum inactive.
`O=C(c1ccc(F)cc1)N1CCN(Cc2ccc([N+](=O)[O-])cc2)CC1` gave Algae TAG accum inactive.
`O=C(NC1CCCCCC1)c1cccc([N+](=O)[O-])c1` gave Algae TAG accum inactive.
For NC(=O)c1cc(-c2ccccc2)sc1N the results were Algae TAG accum inactive.
`Clc1ccc(N2CCN(Cc3cccs3)CC2)cc1` gave Algae TAG accum inactive.
CC1CCCCC1NCc1ccc([N+](=O)[O-])cc1 (stereo unspecified) was read as Algae TAG accum inactive.
Cc1cccc(C(=O)Nc2ccc(C)cc2NC(=O)c2cccc(C)c2)c1 was read as Algae TAG accum inactive.
`CCCNc1nc(OC)nc(OC)n1` gave Algae TAG accum inactive.
`COc1cccc(N2CCN(CC3CC4C=CC3C4)CC2)c1` (stereo unspecified) gave Algae TAG accum active.
Screening Cc1ccc(C)c(N2CCN(C(=O)C3CCC3)CC2)c1 returned Algae TAG accum inactive.
For C1=CCC(CN2CCN(Cc3ccco3)CC2)CC1 (stereo unspecified) the results were Algae TAG accum inactive.
For Cc1ccc(S(=O)(=O)N(C)c2ccc(OCC(=O)N3CCOCC3)cc2)cc1 the results were Algae TAG accum inactive.
Screening O=C(Nc1ccc(OCc2ccccc2)cc1)c1ccccc1F returned Algae TAG accum inactive.
For CC1=C(C#N)C(c2cccc([N+](=O)[O-])c2)C2=C(CCCC2=O)N1 (stereo unspecified) the results were Algae TAG accum inactive.
Screening Clc1ccccc1-c1nnc(-c2ccccc2)o1 returned Algae TAG accum active.
For CCN1CCN(C(=O)c2ccc(Cl)cc2[N+](=O)[O-])CC1 the results were Algae TAG accum inactive.
Brc1ccccc1OCCCN1CCOCC1 was read as Algae TAG accum inactive.
Screening O=C(O)CCSCC(=O)c1ccc(NS(=O)(=O)c2ccccc2)cc1 returned Algae TAG accum active.
Screening CS(=O)(=O)N(CC(=O)Nc1cccnc1)c1cc(Cl)cc(Cl)c1 returned Algae TAG accum inactive.
Screening COc1ccc(/C=C(/NC(=O)c2cccs2)c2nc3ccccc3[nH]2)cc1OC returned Algae TAG accum inactive.
For CC(=O)Nc1ccc(OCC(=O)Nc2cc(Cl)cc(Cl)c2)cc1 the results were Algae TAG accum active.
`CCCCC(=O)Nc1nnc(Cc2ccccc2)s1` gave Algae TAG accum inactive.
Cc1ccccc1C(=O)Nc1ccc([N+](=O)[O-])cc1 was read as Algae TAG accum inactive.
Screening C=CCc1cc(C)ccc1OCCCCN1CCCC1 returned Algae TAG accum inactive.
For Cc1cc(OCC(=O)Nc2ccc(C(N)=O)cc2)c(C(C)C)cc1Br the results were Algae TAG accum inactive.
For Cc1ccc(S(=O)(=O)Nc2c(C)cc(O)c(Cl)c2C)cc1 the results were Algae TAG accum inactive.
For Cc1ccc(NC(=O)c2cc(C(=O)Nc3ccc(C)c(C)c3)n(C)n2)cc1C the results were Algae TAG accum inactive.
For COc1ccc(-c2c(C#N)c(N)nc(SCC(=O)c3ccc(O)c(O)c3)c2C#N)cc1 the results were Algae TAG accum inactive.
`Fc1ccc(N2CCN(Cc3ccsc3)CC2)cc1` gave Algae TAG accum active.
For C=CCc1cc(C)ccc1OCCCCN1CCOCC1 the results were Algae TAG accum inactive.
O=C(Nc1cccc(Cl)c1)c1ccc(N2CCOCC2)c([N+](=O)[O-])c1 was read as Algae TAG accum inactive.
For CCCN(CCC)C(=O)c1cc(OC)c(OC)cc1[N+](=O)[O-] the results were Algae TAG accum inactive.
`Cc1cccc(OCC(=O)Nc2ccc(C)cc2[N+](=O)[O-])c1` gave Algae TAG accum inactive.
For COc1cc2c(cc1OC)CN(Cc1ccc(F)cc1)CC2 the results were Algae TAG accum active.
`CC1CCN(S(=O)(=O)c2ccc(NC(=O)c3cccc([N+](=O)[O-])c3)cc2)CC1` gave Algae TAG accum active.
For COc1ccc(C2C(=C(O)c3ccc(OC)c(OC)c3)C(=O)C(=O)N2CCN(C)C)cc1 (stereo unspecified) the results were Algae TAG accum inactive.
For CN1CCN(CCCOc2ccc(Cl)c(Cl)c2)CC1 the results were Algae TAG accum inactive.
COc1cc([N+](=O)[O-])ccc1NS(=O)(=O)c1ccc(NC(C)=O)cc1 was read as Algae TAG accum inactive.
For CC1CCCC(N2CCN(Cc3ccccc3)CC2)C1 (stereo unspecified) the results were Algae TAG accum active.
COc1ccc(NC(=O)c2ccc(C(=O)c3ccccc3)cc2)cc1 was read as Algae TAG accum inactive.
For CCOc1cccc(N2C(=O)CC(N(C)Cc3ccccc3)C2=O)c1 (stereo unspecified) the results were Algae TAG accum inactive.
COc1ccc(C=C(C#N)c2nc3ccccc3[nH]2)c(OC)c1 was read as Algae TAG accum inactive.
Screening CC1(C)CC(NC(=O)Cc2ccccc2[N+](=O)[O-])CC(C)(C)N1 returned Algae TAG accum active.
`C=CCc1cc(C)ccc1OCCOCCN1CCN(C)CC1` gave Algae TAG accum inactive.
`CC(C)(C)C(=O)Nc1ccc(N2CCN(C(=O)c3ccccc3)CC2)c(Cl)c1` gave Algae TAG accum inactive.
`N#CC1=C(N)OC2=C(C(=O)CC(c3ccccc3)C2)C1c1ccc(Br)s1` (stereo unspecified) gave Algae TAG accum inactive.
CSc1ccc(CN2CCOCC2)cc1 was read as Algae TAG accum inactive.
Screening Clc1ccc(CN2CCOCC2)cc1Cl returned Algae TAG accum inactive.
`COc1cccc(N(C(C)=O)C2=C(NC3CCCCC3)C(=O)c3ccccc3C2=O)c1` gave Algae TAG accum inactive.
CCOc1ccc(C2=CSC3=NCCN23)cc1 was read as Algae TAG accum active.
